Test results from PubChem BioAssay AID2384 (Southern Research Specialized Biocontainment Screening …, 2010).
The campaign covered roughly 2,300 compounds. About 1,100 (48%) were called active. No rule for the calls is given here. The set was probably picked from earlier hits. The list shows a part of the results. Potency and affinity values are given separately.

test: S. typhi counter-screen signal inhibition – fluorescence, 4 h, counter-screen for PhoP regulon inhibitor project, dose response (AID 2384); details: S. typhi GFP reporter counter-screen; series mostly up to 150 µM; inhibition: at the top concentration

SMILES	inhibition
CCn1c(SCC(=O)Nc2oc(-c3ccccc3)c(-c3ccccc3)c2C#N)nnc1-c1ccco1	-4.5% (inactive)
O=C(O)Cn1c(=O)c2c3c(sc2n(Cc2ccccc2F)c1=O)CCCC3	4.22% (inactive)
Cc1cc(N2CCCCC2)c(F)cc1[N+](=O)[O-]	1.62% (inactive)
O=C1CCCC(=O)N1c1ccc(N2CCOCC2)c([N+](=O)[O-])c1	-18.8% (inactive)
Cc1cnc(NC(=O)CN2C(=O)C3CC=CCC3C2=O)s1 (centres undefined)	9.52% (inactive)
O=C(Nc1ccccc1)c1ccc2nsnc2c1	-11.4% (inactive)
Cc1ccccc1N1C(N)=NC(N)=NC1(C)C	-17.2% (inactive)
COC(=O)C(NC(C)=O)(Nc1nc2c(s1)CCCC2)C(F)(F)F (centres undefined)	-34.8% (inactive)
CCOC(=O)CSc1nc(-c2ccccc2)nc2ccccc12	4.75% (inactive)
Cc1[nH]c2ccccc2c1/C=C/c1nc2ccccc2c(=O)[nH]1	-58.7% (inactive)
COc1ccc(Cn2c(=N)c(C(=O)NCC3CCCO3)cc3c(=O)n4ccccc4nc32)cc1 (centres undefined)	14.7% (inactive)
O=S(=O)(c1ccccc1)c1nc(-c2cccs2)oc1NCC1CCCO1 (centres undefined)	1.69% (inactive)
c1ccc2oc(-c3csc(NCC4CCCO4)n3)cc2c1 (centres undefined)	14.7% (inactive)
COc1ccccc1Nc1nc(NCC2CCCO2)c2ccccc2n1 (centres undefined)	-17.3% (inactive)
COc1ccc(CCn2c(=N)c(C(=O)NCC3CCCO3)cc3c(=O)n4ccccc4nc32)cc1 (centres undefined)	-24.6% (inactive)
COc1ccc(Nc2nnc(SCC3CCCO3)s2)cc1 (centres undefined)	-2.81% (inactive)
CC(=O)c1cccc(CN2CCN(C3CCCC3)C(CCO)C2)c1 (centres undefined)	-25.6% (inactive)
CCCC1(c2ccccc2)NC(=O)N(CC(=O)Nc2ccccc2C(F)(F)F)C1=O (centres undefined)	-9.26% (inactive)
Cc1cccn2c(=O)c3cc(C(=O)NCC4CCCO4)c(=N)n(C4CCCC4)c3nc12 (centres undefined)	6.06% (inactive)
O=C(NCC1CCCO1)c1cc2ccccc2oc1=O (centres undefined)	-11.7% (inactive)
Cc1oc2nc(SCCCC(=O)NCCCO)nc(N)c2c1C	12% (inactive)
Cc1c(C(=O)O)c(-c2ccccc2)nn1-c1ccccc1	27.3% (inactive)
CCN(CC)C(=O)CNC(=O)Cc1ccc(Cl)cc1	2.3% (inactive)

SMILES	inhibition
O=C1c2ccccc2C(=O)N1CCCP(=O)(O)CCc1ccccc1	-32.8% (inactive)
COc1ccc(/C=N/NC(=O)c2ccc3c(c2)OCO3)cc1	32.6% (inactive)
COc1ccc(N2CCN(C(CNC(=O)c3ccc4c(c3)OCO4)c3ccco3)CC2)cc1 (centres undefined)	6.52% (inactive)
O=C(N/N=C\c1ccc(F)cc1)c1ccc(F)cc1	6.55% (inactive)
CCCCN1/C(=C/c2cccc[n+]2C)Sc2cc(NC(C)=O)ccc21	12.8% (inactive)
O=C(CSc1nc2ccccc2o1)c1cc2ccccc2oc1=O	-0.48% (inactive)
CC(Sc1nc2ccccc2o1)C(=O)O (centres undefined)	20% (inactive)
Cc1c(CC(=O)N2CCC(C(N)=O)CC2)c(=O)oc2cc3c(cc12)CCC1(CCCCC1)O3	6.85% (inactive)
O=C(/C=C/c1c(F)cccc1Cl)N1CCOCC1	20.2% (inactive)
CC1CCN(C(=O)COc2ccc(Nc3ccccc3)cc2)CC1	-23.7% (inactive)
Cc1cc(N/N=C/c2ccc(F)cc2)nc(NCc2ccccc2)n1	15.9% (inactive)
COc1ccc2nc(Nc3ccccc3)sc2c1	39.4% (inactive)
O=C(Nc1ccc(N2CCOCC2)cc1)C1CCN(S(=O)(=O)c2ccccc2F)CC1	-25% (inactive)
CCCCNC(=S)Nc1ccc([N+](=O)[O-])cc1	0.84% (inactive)
CCn1cc(C(=O)NCc2ccc3c(c2)OCO3)c(=O)c2cc(F)c(N3CCN(C(=O)c4ccco4)CC3)cc21	39.6% (inactive)
CCn1cc(C(=O)N[C@@H](C)C(=O)OC)c(=O)c2cc3c(cc21)OCO3	17.9% (inactive)
CCN(CC)S(=O)(=O)c1ccc2c(c1)c(C(=O)O)cn2C	9.26% (inactive)
O=C(c1cc2c(s1)-c1ccccc1OC2)N1CCc2ccccc2C1	25.9% (inactive)
Nc1c(-c2ccccc2)sc2ccc3ccccc3[n+]12	-9.75% (inactive)
CN(Cc1ccccc1)S(=O)(=O)c1csc(C(N)=O)c1	4.18% (inactive)
Cc1cccc(NC(=O)c2ccccc2Br)n1	-13% (inactive)
Cc1ccc(C(C)C)c(OCCNC(=O)c2ccccc2O)c1	-21.1% (inactive)
CN1C(=O)c2ccc(NC(=O)C3CCCCC3)cc2C1=O	10.3% (inactive)

SMILES	inhibition
CC(=O)c1c(C)[nH]c(C(=O)OCC(=O)NCC(C)C)c1C	8.29% (inactive)
Cc1ccc(NC(=S)NCc2cccs2)cc1	-16.3% [at 75 µM] (inactive)
O=C(NCCc1ccncc1)Nc1ccc(Cl)c(Cl)c1	29.8% (inactive)
O=C(O)CCSCc1ccccc1F	1.37% (inactive)
Cc1cc2cc(CNC(=O)C(C)Oc3ccccc3)ccc2n1C (centres undefined)	10.9% (inactive)
COC(=O)c1cccc(C(=O)N2CCCC(CCC(=O)N(C)CCc3ccccn3)C2)c1 (centres undefined)	-21.1% (inactive)
Fc1ccc(NC(=S)NCc2ccccc2Cl)cc1	4.19% (inactive)
COc1cccc(CNc2nn[nH]n2)c1OC	-1.43% (inactive)
COc1ccccc1CNC(=O)COC(=O)CCC(=O)c1cccs1	20.7% (inactive)
Cc1cc(=O)oc2cc(OCC(=O)NC3CCCC3)ccc12	-14.7% (inactive)
COc1cccc(C(=O)Nc2cccc(SC)c2)c1	17.3% (inactive)
CSc1cccc(NC(=O)/C=C/c2ccco2)c1	27.3% (inactive)
CC(C)CCNC(=O)c1cc2c(s1)-c1ccccc1S(=O)(=O)C2	-18.7% (inactive)
COC(=O)c1ccc(CSc2nc3ccccc3c(=O)n2-c2ccc(OC)c(OC)c2)o1	8.35% (inactive)
Cc1[nH]nc2c1C1(CCC3(CC1)OCCO3)C(C#N)=C(N)O2	29% (inactive)
Cc1ccsc1/C=N\NC(=O)c1ccc2c(c1)OCO2	29.4% [at 18.8 µM] (inactive)
Cc1ccc2cc(-c3noc(C4CCCO4)n3)c(=O)[nH]c2c1 (centres undefined)	38.1% (inactive)
Cc1[nH]c(=O)[nH]c(=O)c1S(=O)(=O)N1CCCC(C(=O)NCc2ccc3c(c2)OCO3)C1 (centres undefined)	-18.7% (inactive)
CCc1cccc2c(C=C(C#N)C#N)cn(CC(=O)N3CCCCCC3)c12	-11.1% (inactive)
N#Cc1c(/N=C/c2cccs2)sc2c1CCCCC2	-21.1% (inactive)
Cc1nc(NC2=NCN(CCCN3CCOCC3)CN2)nc2c(C)cccc12	24.1% (inactive)
COc1cccc(NC(=O)CN(C)C(C)C(=O)Nc2ccc(S(=O)(=O)N3CCOCC3)cc2)c1 (centres undefined)	-0.15% (inactive)
COc1cccc(CNC(=O)C2CCN(S(=O)(=O)c3ccc(C)cc3)CC2)c1	-14.8% (inactive)

SMILES	inhibition
Nc1nc(SCC(=O)Nc2ccc3c(c2)CCC3)n[nH]1	6.01% (inactive)
CC(C)Cc1c(O)nc(SCC(=O)Nc2ccc3c(c2)CCC3)[nH]c1=O	27.6% (inactive)
CC(=O)c1ccc(NC(=S)NC(NC(=O)c2ccco2)C(Cl)(Cl)Cl)cc1 (centres undefined)	15.3% (inactive)
N#CC(C(=O)C12CC3CC(CC(C3)C1)C2)c1nc2ccccc2[nH]1 (centres undefined)	-2.5% (inactive)
CC(C)SCc1nc2ccccc2[nH]1	-16.5% (inactive)
Cc1nn(-c2nc3ccccc3[nH]2)c(N)c1-c1ccccc1	17.9% (inactive)
COc1cccc(CNS(=O)(=O)c2ccc3c(c2)NC(=O)CS3)c1	-0.3% (inactive)
O=C(O)CC12CC3CC(C1)CC(n1ncc(NCC4CCCO4)c(Cl)c1=O)(C3)C2 (centres undefined)	-22.1% (inactive)
Cc1ccc(NC2=C(Cl)C(=O)OC2OC(=O)c2ccco2)c(C)c1 (centres undefined)	-8.96% (inactive)
O=C(NCc1nc2ccccc2[nH]1)c1ccc([N+](=O)[O-])cc1	37.4% (inactive)
CN(C)C(CNc1ccc([N+](=O)[O-])cc1C#N)c1ccccc1 (centres undefined)	32.1% (inactive)
COc1ccc(C2=NN3C(C2)c2ccccc2OC3c2cccs2)cc1 (centres undefined)	10.4% (inactive)
CCS(=O)(=O)N1CCN(C2CCC(c3ccccc3)CC2)CC1 (centres undefined)	24.4% (inactive)
CNS(=O)(=O)c1cc(OC)ccc1OC	-5.88% (inactive)
NC(=O)c1cc(C(=O)c2cccc(Cl)c2Cl)c[nH]1	29.6% (inactive)
CCOC(=O)COn1c(=O)c(-c2cccs2)[n+]([O-])c2ccccc21	4.01% (inactive)
CCOc1ccc(N2C(=O)S/C(=C\c3ccc(O)c(OC)c3)C2=O)cc1	-3.62% (inactive)
c1ccn(-c2ccc(-c3ccn[nH]3)cc2)c1	-23.6% (inactive)
CC(=O)Nc1nc(C)c(-c2csc(Nc3ccc(O)cc3)n2)s1	36.7% (inactive)
Cc1cc(NS(=O)(=O)c2ccc(Nc3nc(-c4sc(NC(=O)c5ccccc5)nc4C)cs3)cc2)no1	-13.7% (inactive)
Cc1cc(C)c[n+](CC(=O)c2ccc(NC(=O)c3ccccc3)cc2)c1	29.9% (inactive)
CC(C)(C)n1nc2c(c1NC(=O)c1ccccc1)CS(=O)(=O)C2	15.3% (inactive)
Clc1ccc(Cn2cc(Br)cn2)cc1Cl	12.1% (inactive)

SMILES	inhibition
COC(=O)Cn1c(=O)c(C)nc2ccccc21	-6.54% (inactive)
COCCn1nnnc1C(c1cccc(OC)c1OC)N1CCN(C2CCCCC2)CC1 (centres undefined)	-15.4% (inactive)
COc1cc2[nH]c(=O)n(Cc3ccc(C(=O)N4CCC(N5CCCCC5)CC4)cc3)c(=O)c2cc1OC	-16.4% (inactive)
O=C1c2cccnc2C(=O)N1c1ccccc1-c1ccccc1	14.5% (inactive)
CC(C)(C)n1nc2c(c1NC(=O)c1cccs1)CS(=O)C2 (centres undefined)	5.52% (inactive)
CC(C)(C)c1ccc(C(=O)NNC(=O)Cc2ccccc2)cc1	9.8% (inactive)
O=C(c1cccs1)N1CCN(S(=O)(=O)c2ccccc2)CC1	11.9% (inactive)
CCc1ccccc1NC(=S)N(Cc1cccc(C)c1)c1cccnc1	-8.36% (inactive)
N#Cc1c(-c2ccccc2)ccn(Cc2cccc(Cl)c2)c1=O	0.97% (inactive)
N=c1sc2c(n1Cc1ccccc1)CCCC2	25.6% (inactive)
Nc1nc2n(n1)C(c1ccco1)CC(c1ccc(Cl)c(Cl)c1)N2 (centres undefined)	-6.04% (inactive)
Cc1ccc2nc3c(c(N)c2c1)CCN3C	22.2% (inactive)
O=C(CSc1nnnn1C1CCCCC1)N1CCCC1	3.49% (inactive)
Cc1cc(C)nc(NS(=O)(=O)c2ccc(N3C(=O)C4CC=C(Cl)CC4C3=O)cc2)n1 (centres undefined)	-4.28% (inactive)
COC(=O)Cc1ccc(NC(=S)NCc2ccc(Cl)cc2)cc1	-2.91% (inactive)
Cc1ccc(NC(=O)C(=O)NCc2ccncc2)cc1	-0.03% (inactive)
CCOc1ccccc1NC(=O)Nc1ccncc1	-8.96% (inactive)
O=S(=O)(Nc1ncccn1)c1ccc(NC(=S)Nc2ccc(Cl)cc2)cc1	-30.1% (inactive)
Fc1cccc(NC(=S)NCc2ccc(Cl)cc2)c1	-6.29% (inactive)
CCNC(=S)Nc1cccc(S(=O)(=O)Nc2ccccc2OC)c1	8.49% (inactive)
Cc1ccc(S(=O)(=O)N(Cc2n[nH]c(=S)n2-c2ccccc2)c2ccccc2)cc1	2.7% (inactive)
CCN(C1CCCCC1)S(=O)(=O)c1ccc(OC)c(C)c1	15.5% (inactive)
